# The full ranking holds about 33,000 sequences; the median of “e-score” is about -0.05, and the highest 2% start at about 0.38. The list comes from a sample in which the highest values are over-represented; it also holds similar and randomly drawn sequences.
# Target: T1, SIX1-Q177R homeodomain (human, UniProt Q15475 108-198, Q177R)
# T1 sequence: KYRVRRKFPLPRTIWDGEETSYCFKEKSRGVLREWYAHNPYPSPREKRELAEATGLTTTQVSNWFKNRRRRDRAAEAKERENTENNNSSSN
# Test: universal protein binding microarray; Universal all-10-mer PBM (8x60K, AMADID 030236), 300 nM GST-tagged protein, Alexa Fluor 488 anti-GST; buffer, salt, pH and temperature not stated (as in Berger); high values mean tight binding
# Details: protein: ivt; tags: N-terminal GST; dsDNA, one strand shown
# Procedure, shortened: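 Homeodomains carrying a GST tag were produced by in vitro transcription/translation, then quantified by anti-GST western blot against a recombinant GST standard curve. Duplicate applications at 300 nM final concentration were made to universal 'all 10-mer' protein binding microarrays in 8×60K format. The Universal PBM Analysis Suite was used to express binding as 8-mer E-scores.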
row,Sequence,binding signal [E-score]
1,CACCTTGA,0.177 ± 0.00756
2,ACACTCGT,0.351 ± 0.0272
3,AAGGATAC,0.275 ± 0.00871
4,TGTGTGAA,0.187 ± 0.0245
5,GAGCACCA,0.243 ± 0.0142
6,CACCCTAA,0.3263 ± 0.00228
7,CTACACCA,0.4741 ± 0.00151
8,GCGTTACA,0.201 ± 0.00911
9,CCCTCGGA,0.19 ± 0.012
10,ACACGAGT,0.4013 ± 0.00247
11,GTGTCGTA,0.45 ± 0.0119
12,ATTAACCC,0.187 ± 0.00393
13,CGTAACCC,0.225 ± 0.019
14,CCGACGCC,0.154 ± 0.0342
15,ACACCATA,0.459 ± 0.00633
16,GTGCAACA,0.292 ± 0.0195
17,ACACCTGC,0.4582 ± 0.00372
18,CCACTCCA,0.152 ± 0.00234
19,ACGATGGG,0.151 ± 0.0168
20,CTACCCCC,0.268 ± 0.0213
21,ACACAGGT,0.252 ± 0.0297
22,ACCCCCGT,0.273 ± 0.0189
23,ACTACTCC,0.163 ± 0.045
24,CCGGTTAC,0.1852 ± 0.000205
25,GACAGGGC,0.162 ± 0.0431

row,Sequence,binding signal [E-score]
1,CCCGACAC,0.45 ± 0.0155
2,CACAACAC,0.38 ± 0.0127
3,AATGACTC,0.245 ± 0.00746
4,ACCCGTCT,0.178 ± 0.0209
5,CGACACCA,0.488 ± 0.00517
6,AGGTTACA,0.182 ± 0.0252
7,ACGACACG,0.426 ± 0.0132
8,GGCACACA,0.179 ± 0.0131
9,AGGTGTAC,0.4703 ± 0.00148
10,AAGGTGTA,0.461 ± 0.0153
11,AGTGTTCA,0.343 ± 0.0114
12,GCCGGGTA,0.197 ± 0.033
13,ACTGACAA,0.153 ± 0.0151
14,CACGCGAG,0.27 ± 0.0228
15,CGTGTGAA,0.302 ± 0.00315
16,ACACCCAA,0.4542 ± 0.000742
17,CGGACACA,0.226 ± 0.0432
18,CCACCTCC,0.159 ± 0.00267
19,ACGCCGTG,0.185 ± 0.00332
20,AGTCGGTG,0.297 ± 0.0328
21,CCCATGGA,0.189 ± 0.033
22,CCGCGCGG,0.172 ± 0.0537
23,CCGTACAC,0.418 ± 0.00993
24,CACCGGAG,0.328 ± 0.00104
25,CACCATAA,0.303 ± 0.015

row,Sequence,binding signal [E-score]
1,ACCCGGCG,0.235 ± 0.0231
2,AGTCGGGG,0.158 ± 0.0158
3,CACTTAGG,0.229 ± 0.00363
4,AGGATCCC,0.155 ± 0.0155
5,GGGGTCCA,0.268 ± 0.0349
6,AACTCACA,0.174 ± 0.0813
7,GGTGTTGA,0.4626 ± 0.00453
8,ACTCAACA,0.172 ± 0.00693
9,ACGCACCC,0.265 ± 0.0257
10,ACACCCCC,0.4871 ± 0.00117
11,CACCTTTC,0.195 ± 0.00584
12,ACACGGTC,0.4128 ± 0.00131
13,AAGTACAC,0.425 ± 0.0204
14,CACCGCAA,0.284 ± 0.0454
15,CGAATCCG,0.166 ± 0.0303
16,GAGGGGAC,0.2 ± 0.0143
17,CACCATGC,0.297 ± 0.00858
18,GAGGGGTA,0.277 ± 0.00472
19,GTGTGTTA,0.298 ± 0.00829
20,GGATCTGA,0.194 ± 0.0532
21,CGGGTTCA,0.175 ± 0.04
22,CAGTGTCA,0.4579 ± 0.00161
23,CCAGGTAC,0.2011 ± 0.000495
24,GACTCCGA,0.198 ± 0.0344
25,ACACTGAA,0.349 ± 0.00868

row,Sequence,binding signal [E-score]
1,CCCTGTCC,0.152 ± 0.0156
2,CTAGCACC,0.203 ± 0.0347
3,ACCCACGA,0.153 ± 0.0296
4,AGGTGTTC,0.457 ± 0.00831
5,CTCTACAC,0.391 ± 0.0122
6,AACCCCGC,0.194 ± 0.0341
7,GGATACTA,0.152 ± 0.0189
8,ACGAACAC,0.3992 ± 0.00182
9,AATCCACA,0.155 ± 0.0214
10,CACTACCA,0.227 ± 0.00878
11,ACACTAGC,0.364 ± 0.0183
12,CGAGTGTC,0.415 ± 0.00743
13,GGGGTGGA,0.159 ± 0.0262
14,CAGTGTCC,0.374 ± 0.0168
15,GCACACAC,0.275 ± 0.0355
16,CGTGTCCC,0.398 ± 0.0161
17,AGGTGCAA,0.169 ± 0.04
18,AACCCCAA,0.205 ± 0.00313
19,CCAACTAC,0.151 ± 0.00402
20,GAGGTGCA,0.192 ± 0.0287
21,ATAGCACG,0.157 ± 0.0235
22,CACGACTC,0.304 ± 0.00378
23,GACGCCGC,0.151 ± 0.0247
24,AAACACGC,0.336 ± 0.0161
25,AACACTCA,0.3999 ± 0.00301

row,Sequence,binding signal [E-score]
1,TGTTAACA,0.389 ± 0.043
2,CCCGTAGG,0.178 ± 0.00511
3,ATACCATC,0.151 ± 0.00506
4,ATACCGTG,0.301 ± 0.0379
5,CTGCGACA,0.195 ± 0.00854
6,GGTGTGGA,0.369 ± 0.0214
7,CACCTGAG,0.183 ± 0.0139
8,CCCCCGAA,0.238 ± 0.0222
9,ACCCTATC,0.17 ± 0.0179
10,CACCGTGG,0.333 ± 0.0206
11,AGTGTAAG,0.415 ± 0.026
12,ACACTGAC,0.381 ± 0.0072
13,ACGGTGCG,0.167 ± 0.0105
14,CCAACACG,0.377 ± 0.0116
15,GGGTACAA,0.17 ± 0.0208
16,CCCACCAC,0.158 ± 0.0233
17,ACCCCGAA,0.228 ± 0.0524
18,ACACCTCA,0.452 ± 0.0073
19,GCAGGGTA,0.162 ± 0.00253
20,ACAGAGTG,0.184 ± 0.0479
21,AGTGCACC,0.28 ± 0.00682
22,CCCGATGA,0.16 ± 0.00231
23,CCTCGACA,0.218 ± 0.00226
24,CAGGTATC,0.328 ± 0.00751
25,ACACGTTC,0.276 ± 0.0481

row,Sequence,binding signal [E-score]
1,CGTGTCGA,0.404 ± 0.0138
2,GGGGATAC,0.254 ± 0.0111
3,GTGTGCCA,0.242 ± 0.0264
4,CGGGAGTA,0.26 ± 0.0317
5,ACTGGGCG,0.192 ± 0.0152
6,TGCCGACA,0.177 ± 0.00329
7,AACGCCGT,0.159 ± 0.0311
8,AACACCCT,0.4609 ± 0.00173
9,GCGTATAC,0.158 ± 0.00385
10,AGTGTATG,0.36 ± 0.013
11,GTTCCGTA,0.188 ± 0.0176
12,CACCCAAC,0.301 ± 0.0371
13,CGCATTAC,0.204 ± 0.0114
14,TACCCCCA,0.304 ± 0.00484
15,GACACTAC,0.434 ± 0.00877
16,GCCTACAC,0.442 ± 0.0046
17,AGGCACAC,0.203 ± 0.0019
18,GGGTGCAC,0.28 ± 0.022
19,GTGTCGAA,0.448 ± 0.00926
20,GTACGACA,0.297 ± 0.0138
21,CTAACCCC,0.223 ± 0.0193
22,AATTTACA,0.182 ± 0.0161
23,GTGTCAAC,0.443 ± 0.00646
24,ACTCTTAT,0.212 ± 0.0414
25,GAGTACAC,0.4362 ± 0.00255

row,Sequence,binding signal [E-score]
1,AACACGGA,0.372 ± 0.0198
2,GGGGTCAC,0.29 ± 0.0253
3,AACAACAC,0.414 ± 0.0082
4,ACCGTGTG,0.259 ± 0.0453
5,CTTGACCC,0.201 ± 0.00951
6,GTGTTTTA,0.361 ± 0.026
7,GTACAACA,0.2 ± 0.0164
8,CCCTTAGG,0.175 ± 0.00592
9,CGTGTTAG,0.38 ± 0.00955
10,AATGACAC,0.464 ± 0.0115
11,AATACCCT,0.171 ± 0.00453
12,ACGCTACA,0.161 ± 0.0151
13,CCACTTGC,0.163 ± 0.00866
14,GCGGTACA,0.305 ± 0.00496
15,CCCGTCTC,0.239 ± 0.00285
16,ACGCAGTG,0.212 ± 0.0202
17,ACACTAAA,0.345 ± 0.0117
18,AGAGGTAT,0.221 ± 0.0344
19,CGTGTTTC,0.339 ± 0.0138
20,AGATACCA,0.192 ± 0.0243
21,ACCCGACG,0.208 ± 0.0142
22,CTAGGACA,0.162 ± 0.0316
23,GCCGATCC,0.19 ± 0.00748

# — publication PMC10668032, “Altered binding affinity of SIX1-Q177R correlates with enhanced WNT5A and WNT pathway effector expression in Wilms tumor”
